Test results: PubChem BioAssay AID1159580 (chemical genetic matrix, 2015)
Where “and” joins values, the source holds several entries; their conditions need not be identical. Equal entries are not always repeated. Out of some 5,500 compounds screened, about 2,000 (36%) were called active. Another 18% or so got no clear call; they are omitted. No stated cut-off is given here; in the data, active means normalized growth mostly below about 0.91 (no sharp cut-off); inconclusive means no clear call, values can overlap the other calls; inactive means mostly above about 0.92. This is one part of the list.

Test: chemical genetic growth profiling, strain panel (AID 1159580);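 further: tested at 20 µM; growth read once vehicle control cultures reached saturation at 30 °C; 1 = growth at the plate median or of vehicle wells; lower values mean less growth of the strain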
Details: growth OD

Measured: normalized growth

CC(C)(C)NCC(O)c1ccccc1Cl (stereo unspecified)
inactive: S. cerevisiae deletion strains, locus YJR075W, strain HOC1, active compounds read low 1.01 and 1.04 | S. cerevisiae deletion strains, locus YKL009W, strain mrt4, active compounds read low 0.96 | S. cerevisiae deletion strains, locus YKL068W, active compounds read low 0.991 | S. cerevisiae deletion strains, locus YKL085W, strain MDH1 (second series), active compounds read low 0.983 | S. cerevisiae deletion strains, locus YKL085W, strain MDH1, active compounds read low 0.983 | S. cerevisiae deletion strains, locus YKL160W, strain elf1, active compounds read low 1.02 | S. cerevisiae deletion strains, locus YKL190W, strain CNB1, active compounds read low 0.995 | S. cerevisiae deletion strains, locus YKR001C, strain vps1, active compounds read low 0.976 | S. cerevisiae deletion strains, locus YKR026C, strain gcn3, active compounds read low 0.994 | S. cerevisiae deletion strains, locus YKR091W, strain srl3, active compounds read low 0.997 | S. cerevisiae deletion strains, locus YLL001W, strain dnm1, active compounds read low 1 | S. cerevisiae deletion strains, locus YLL026W, active compounds read low 0.983 | S. cerevisiae deletion strains, locus YLL041C, strain sdh2, active compounds read low 0.997 | S. cerevisiae deletion strains, locus YLR027C, strain aat2, active compounds read low 0.992 | S. cerevisiae deletion strains, locus YLR039C, strain RIC1, active compounds read low 0.923 | S. cerevisiae deletion strains, locus YLR058C, strain SHM2, active compounds read low 0.975 | S. cerevisiae deletion strains, locus YLR102C, strain apc9, active compounds read low 0.986 | S. cerevisiae deletion strains, locus YLR113W, strain HOG1, active compounds read low 1.01 | S. cerevisiae deletion strains, locus YLR221C, strain rsa3, active compounds read low 1.01 | S. cerevisiae deletion strains, locus YLR258W, strain gsy2, active compounds read low 0.974 | S. cerevisiae deletion strains, locus YLR262C, strain YPT6 (second series), active compounds read low 0.997 | S. cerevisiae deletion strains, locus YLR262C, strain YPT6, active compounds read low 0.887 | S. cerevisiae deletion strains, locus YLR268W, strain sec22, active compounds read low 1.09 | S. cerevisiae deletion strains, locus YLR320W, strain mms22, active compounds read low 0.981 | S. cerevisiae deletion strains, locus YLR330W, strain CHS5, active compounds read low 0.992 | S. cerevisiae deletion strains, locus YLR342W, strain FKS1 (second series), active compounds read low 0.967 | S. cerevisiae deletion strains, locus YLR342W, strain FKS1, active compounds read low 0.999 | S. cerevisiae deletion strains, locus YLR357W, strain rsc2, active compounds read low 0.982 | S. cerevisiae deletion strains, locus YLR370C, strain arc18, active compounds read low 0.997 | S. cerevisiae deletion strains, locus YLR371W, strain rom2, active compounds read low 0.982 | S. cerevisiae deletion strains, locus YLR384C, strain iki3, active compounds read low 0.989 | S. cerevisiae deletion strains, locus YLR418C, strain cdc73, active compounds read low 0.993 | S. cerevisiae deletion strains, locus YML016C, strain PPZ1, active compounds read low 0.99 | S. cerevisiae deletion strains, locus YML032C, strain rad52, active compounds read low 1.02 | S. cerevisiae deletion strains, locus YML120C, strain ndi1, active compounds read low 1.01 | S. cerevisiae deletion strains, locus YML124C, strain tub3, active compounds read low 0.984 | S. cerevisiae deletion strains, locus YMR058W, strain fet3, active compounds read low 0.997 | S. cerevisiae deletion strains, locus YMR078C, strain ctf18, active compounds read low 0.982 | S. cerevisiae deletion strains, locus YMR125W, strain sto1, active compounds read low 0.962 | S. cerevisiae deletion strains, locus YMR129W, active compounds read low 0.967 | S. cerevisiae deletion strains, locus YMR205C, strain PFK2, active compounds read low 0.951 | S. cerevisiae deletion strains, locus YMR223W, strain ubp8, active compounds read low 0.96 | S. cerevisiae deletion strains, locus YMR231W, strain pep5, active compounds read low 0.998 | S. cerevisiae deletion strains, locus YMR263W, strain SAP30, active compounds read low 0.993 and 0.995 | S. cerevisiae deletion strains, locus YMR307W, strain GAS1, active compounds read low 0.994 and 0.992 | S. cerevisiae deletion strains, locus YNL067W, strain RPL9B, active compounds read low 1.02 | S. cerevisiae deletion strains, locus YNL071W, strain lat1, active compounds read low 1 | S. cerevisiae deletion strains, locus YNL128W, strain TEP1, active compounds read low 0.962 | S. cerevisiae deletion strains, locus YNL153C, strain GIM3, active compounds read low 1.01 | S. cerevisiae deletion strains, locus YNL175C, strain NOP13, active compounds read low 1.02 | S. cerevisiae deletion strains, locus YNL183C, strain NPR1, active compounds read low 0.939 | S. cerevisiae deletion strains, locus YNL197C, strain WHI3, active compounds read low 0.981 | S. cerevisiae deletion strains, locus YNL209W, strain ssb2, active compounds read low 1 | S. cerevisiae deletion strains, locus YNL224C, strain SQS1, active compounds read low 1.01 | S. cerevisiae deletion strains, locus YNL233W, strain BNI4, active compounds read low 1.02 | S. cerevisiae deletion strains, locus YNL248C, strain rpa49, active compounds read low 1.02 | S. cerevisiae deletion strains, locus YNL250W, strain rad50, active compounds read low 0.976 | S. cerevisiae deletion strains, locus YNL271C, strain bni1, active compounds read low 0.987 | S. cerevisiae deletion strains, locus YNL298W, strain CLA4, active compounds read low 0.975 | S. cerevisiae deletion strains, locus YNL307C, strain MCK1, active compounds read low 0.992 | S. cerevisiae deletion strains, locus YNL322C, strain KRE1 (second series), active compounds read low 0.989 | S. cerevisiae deletion strains, locus YNL322C, strain KRE1, active compounds read low 0.996 and 1 | S. cerevisiae deletion strains, locus YNR049C, strain mso1, active compounds read low 0.994 | S. cerevisiae deletion strains, locus YNR052C, strain pop2, active compounds read low 0.985 | S. cerevisiae deletion strains, locus YOL006C, strain TOP1, active compounds read low 1.03 | S. cerevisiae deletion strains, locus YOL012C, strain htz1 0.982 | S. cerevisiae deletion strains, locus YOL147C, strain pex11, active compounds read low 0.992 | S. cerevisiae deletion strains, locus YOR001W, strain rrp6, active compounds read low 0.996 | S. cerevisiae deletion strains, locus YOR061W, strain CKA2, active compounds read low 0.969 | S. cerevisiae deletion strains, locus YOR069W, strain VPS5, active compounds read low 0.991 | S. cerevisiae deletion strains, locus YOR070C, strain gyp1, active compounds read low 0.992 | S. cerevisiae deletion strains, locus YOR080W, strain dia2, active compounds read low 0.974 | S. cerevisiae deletion strains, locus YOR083W, strain WHI5 (second series), active compounds read low 1.02 | S. cerevisiae deletion strains, locus YOR083W, strain WHI5, active compounds read low 1.01 | S. cerevisiae deletion strains, locus YOR106W, strain vam3, active compounds read low 1.01 | S. cerevisiae deletion strains, locus YOR136W, strain idh2, active compounds read low 0.983 | S. cerevisiae deletion strains, locus YOR144C, strain elg1, active compounds read low 0.996 | S. cerevisiae deletion strains, locus YOR184W, strain ser1, active compounds read low 0.98 | S. cerevisiae deletion strains, locus YOR231W, strain MKK1, active compounds read low 0.99 | S. cerevisiae deletion strains, locus YOR265W, strain rbl2, active compounds read low 0.99 | S. cerevisiae deletion strains, locus YOR270C, strain vph1, active compounds read low 1.05 | S. cerevisiae deletion strains, locus YOR290C, strain snf2, active compounds read low 0.956 | S. cerevisiae deletion strains, locus YOR316C, strain cot1, active compounds read low 0.995 | S. cerevisiae deletion strains, locus YPL051W, strain arl3, active compounds read low 0.999 | S. cerevisiae deletion strains, locus YPL055C, strain LGE1, active compounds read low 0.989 and 1 | S. cerevisiae deletion strains, locus YPL078C, strain atp4, active compounds read low 1.01 | S. cerevisiae deletion strains, locus YPL106C, strain sse1, active compounds read low 0.944 | S. cerevisiae deletion strains, locus YPL240C, strain hsp82, active compounds read low 0.994 | S. cerevisiae deletion strains, locus YPL241C, strain CIN2, active compounds read low 0.984 and 1 | S. cerevisiae deletion strains, locus YPL256C, strain CLN2, active compounds read low 0.984 | S. cerevisiae deletion strains, locus YPR119W, strain clb2, active compounds read low 0.987 | S. cerevisiae deletion strains, locus YPR141C, strain kar3, active compounds read low 0.982 | S. cerevisiae deletion strains, locus YPR163C, strain tif3, active compounds read low 0.981 | S. cerevisiae deletion strains, locus YPR167C, strain met16, active compounds read low 0.993 | S. cerevisiae deletion strains, strain wtn01, active compounds read low 1.01 | S. cerevisiae strains, strain wild type, active compounds read low 0.988
